Screens (PubChem)
Only some compounds are listed: those with a hit (about 4.1% of all), similar ones and a draw of the others.
DAX1 inh-1: DAX1 (NR0B1) inhibitors on StAR promoter, primary screen, cell-based, luminescence, SF-1 (NR5A1), full-length DAX-1; 1.1% of 370,000 active; HEK293T StAR-luciferase reporter, SF-1/DAX-1 repression relief; inhibition, % at 6.8 µM; AID 652010, 2013;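 active means inhibition above the mean over all tested compounds plus 3 SD, cut at about 3.6% in these data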;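 further: 0% = DAX-1 cells with DMSO and 100% = cells lacking DAX-1 with DMSO; higher inhibition means more luminescence from relief of DAX-1 repression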
ssDAF-12 act: S. stercoralis DAF-12 nuclear receptor activators, primary screen, cell-based, luminescence, HEK293, GRIP1 co-expression, lit1-tk-luc | Nuclear hormone receptor DAF-12 (Strongyloides stercoralis) | AID 652126, 2013 | HEK293 ssDAF-12/GRIP1 lit1-tk-luc reporter; % of 3 µM dafachronic acid response | activation, % at 6.8 µM | 1% of 370,000 active;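 active means activation above the mean over all tested compounds plus 3 SD, cut at about 0.9% in these data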;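 further: 0% = DMSO-only wells and 100% = 3 µM delta7-dafachronic acid wells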
hgDAF12 agonist: H. glycines DAF-12 receptor agonists, primary screen, cell-based, luminescence, HEK293, GAL4 fusion, UAS-luciferase; AID 687014, 2013; Nuclear hormone receptor DAF-12 (Heterodera glycines), GAL4 fusion; HEK293 GAL4-hgDAF12 UAS-luciferase reporter, agonist luminescence; normalized to butyrate control; 1.8% of 370,000 active; activation, % at 6.8 µM;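 active means activation above a cutoff set at the mean of all screened compounds plus 3 SD, cut at about 10% in these data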;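 further: 0% = DMSO wells and 100% = sodium butyrate wells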
DAX1 inh-2: DAX1 (NR0B1) inhibitors, primary screen, cell-based, HEK293, Gal4-DAX1, luciferase luminescence | Nuclear receptor subfamily 0 group B member 1 (Homo sapiens), P51843 | HEK293 Gal4-DAX1 luciferase reporter | inhibition, % at 6.75 µM | 0.99% of 340,000 active | AID 504766, 2011;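 active means inhibition above the mean over all tested compounds plus 3 SD, cut at about 4.2% in these data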;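 further: 0% = DAX1-transfected cells with DMSO and 100% = empty-vector control cells with DMSO; inhibition shows as a rise in luminescence from relieved DAX1 repression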
Target sequence (P51843 207-470 limits assumed): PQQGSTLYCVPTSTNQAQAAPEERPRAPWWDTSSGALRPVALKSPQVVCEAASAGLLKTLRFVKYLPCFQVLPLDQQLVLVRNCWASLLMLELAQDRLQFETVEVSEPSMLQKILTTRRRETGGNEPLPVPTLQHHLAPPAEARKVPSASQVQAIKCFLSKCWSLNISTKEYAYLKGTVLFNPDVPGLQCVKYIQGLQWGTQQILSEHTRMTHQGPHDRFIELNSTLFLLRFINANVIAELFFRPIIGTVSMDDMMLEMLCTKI
hcDAF-12 act: H. contortus DAF-12 nuclear receptor activators, primary screen, cell-based, luminescence, HEK293, lit1-tk-luc reporter; AID 652067, 2013; 1.4% of 370,000 active; HEK293 hcDAF-12 lit1-tk-luc reporter; 0% DMSO, 100% Δ7-dafachronic acid; activation, % at 6.8 µM;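 active means activation above the mean of all tested compounds plus 3 SD, cut at about 5.5% in these data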;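 further: 100% = response to 3 µM Δ7-dafachronic acid high control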
DAX1 inh confirm: DAX1 (NR0B1) inhibitors relieving SF-1 repression, confirmation, cell-based, luminescence, HEK293T, full-length DAX-1, SF-1 activated StAR promoter; shares compounds with DAX1 inh-1; HEK293T StAR-promoter luciferase reporter, SF-1/DAX-1 repression; inhibition, % at 6.8 µM; 87% of 2,400 active; AID 652134, 2013;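 active means inhibition above the average of every tested compound plus 3 SD, cut at about 3.8% in these data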;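 further: 0% = DAX-1 cells with DMSO and 100% = no DAX-1 control cells with DMSO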
SF1 AF2mut Luc: StAR reporter signal changes without DAX1, counter-screen for DAX1 inhibitor project, cell-based, luminescence, AF-2 mutant SF-1, transactivation; shares compounds with DAX1 inh-1; HEK293 StAR-luciferase, SF-1 AF2 mutant; inhibition, % at 6.8 µM; 78% of 2,400 active;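 active means inhibition above the mean of all tested compounds plus 3 SD, cut at about 3% in these data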;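 further: 0% = DAX-1 transfected cells with DMSO and 100% = cells without DAX-1 with DMSO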
LXRb hcDAF ctr: LXR agonists, Gal4 luciferase reporter, confirmation, counter-screen for hcDAF-12 agonist project, cell-based, luminescence, HEK293, H. contortus campaign. shares compounds with hcDAF-12 act. HEK293 Gal4-LXR tk-luc reporter, 24 h; normalized: DMSO 0%, positive control 100%. activation, % at 6.8 µM. 3,400 tested, under 10 active. AID 743027, 2013;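 active means mean percent activation of the reporter above a cutoff set as the average over tested compounds plus their standard deviation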
hcDAF12 conf: H. contortus DAF-12 receptor agonists, confirmation, cell-based, luminescence, HEK293, lit1-tk-luc, triplicate; shares compounds with hcDAF-12 act; HEK293 hcDAF-12 lit1-tk-luc reporter; % of Δ7-dafachronic acid response; activation, % at 6.8 µM; 61% of 3,400 active; AID 743032, 2013;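 active means mean activation across triplicate tests above the threshold derived from the earlier primary screen, cut at about 5.5% in these data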;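 further: 0% = DMSO only wells and 100% = 3 µM Δ7-dafachronic acid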
hgDAF12 conf: H. glycines DAF-12 receptor agonists, confirmation, cell-based, luminescence, HEK293, GAL4-LBD fusion. shares compounds with hgDAF12 agonist. activation, % at 6.8 µM. 80% of 3,300 active. AID 743050, 2013. HEK293 GAL4-hgDAF12 luciferase reporter, agonist mode; percent of butyrate response;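 active means mean activation over triplicate wells above the hit cutoff derived from the earlier primary screen, cut at about 11% in these data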;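 further: 0% = DMSO low control and 100% = 2 mM sodium butyrate high control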
LXR ag 2: LXR agonists, Gal4 luciferase reporter, confirmation, counter-screen for hgDAF-12 agonist project, cell-based, luminescence, HEK293, H. glycines campaign | shares compounds with hgDAF12 agonist | 24 h | activation, % at 6.8 µM | 3,300 tested, under 10 active;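 active means mean activation of the triplicate above a set limit carried over from the primary screen, none filed active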
The depositor's hits bear a star; / = not tested or not shown.

SMILES	DAX1 inh-1	ssDAF-12 act	hgDAF12 agonist	DAX1 inh-2	hcDAF-12 act	DAX1 inh confirm	SF1 AF2mut Luc	LXRb hcDAF ctr	hcDAF12 conf	hgDAF12 conf	LXR ag 2
CCCC1CCC2(CC1)CCC2OC(=S)Nc1cccc(I)c1 (stereo not drawn)	/	-1	4	/	1	/	/	/	/	/	/
CC1CCC(NC(=O)c2cc3c(s2)CCCC3)CC1 (stereo not drawn)	6.1*	0	14*	2	2	6.7*	4.5*	/	/	12*	0
CC(=O)c1sc(NC(=O)c2cccc(C)c2)nc1C	4.6*	0	20*	7.0*	5	5.9*	5.4*	/	/	15*	1
c1ccc(-c2cn3ccccc3n2)cc1	5.0*	0	14*	2	8.9*	12*	8.7*	1	7.4*	15*	1
Cc1nn(-c2ccccc2)c2sc(C(=O)NCc3ccc(F)cc3)cc12	-1	1	2	/	-2	/	/	/	/	/	/
COc1cccc(NC(=O)Cn2c(=O)oc3ccccc32)c1	0	-1	1	0	-2	/	/	/	/	/	/
CCOc1ccc(NC(=O)/C=C/c2ccccc2)c([N+](=O)[O-])c1	0	0	6	0	2	/	/	/	/	/	/
Cc1ccc(NC(=S)Nc2ccc(-c3nnc4n3CCCCC4)cc2)cc1C	0	-2	-3	/	-1	/	/	/	/	/	/
O=C1c2ccccc2S(=O)(=O)N1CC1CC(c2ccc(Cl)cc2)=NO1 (stereo not drawn)	4.8*	0	15*	2	6.7*	14*	7.5*	1	3	14*	1
Nc1ccc(C(=O)Nc2nc3ccccc3s2)cc1	5.3*	1.2*	21*	-2	6.6*	5.6*	3.0*	2	8.7*	21*	1
O=c1c(N=Nc2ccccc2)c[nH]n1-c1ccccc1	2	0	10	2	3	/	/	/	/	/	/
O=C(CN1CCc2onc(-c3ccc(-n4cc(COc5ccc([N+](=O)[O-])cc5)nn4)cc3)c2C1=O)N1CCOCC1	-1	-2	-1	/	-1	/	/	/	/	/	/
C=CCNc1cccc2c1S(=O)(=O)N[C@H](CC(C)C)CO2	-1	-2	0	/	-1	/	/	/	/	/	/
COc1cc(O)cc(/C=C/c2ccccc2)c1	4.6*	0	15*	2	4	9.3*	5.5*	/	/	16*	1
Cc1cccnc1NC(=S)NC(=O)c1cccs1	7.2*	2.2*	18*	4	14*	14*	10*	1	15*	17*	1
C/C(=N\NC(=O)c1cccs1)c1cccnc1	5.5*	1	25*	3	8.4*	1	0	0	1	8	0
CCCCS(=O)(=O)N1CCN(C(=O)C(=O)c2cccc(C(F)(F)F)c2)CC1	0	-1	-1	/	0	/	/	/	/	/	/
CC(C)(C)C(c1nc2ccccc2[nH]1)n1c(-c2cccc(S(C)(=O)=O)c2)nc2ccccc21 (stereo not drawn)	16*	0	16*	/	3	7.7*	9.5*	/	/	12*	0
CSc1ccc(/C=N/NC(=O)c2sccc2C)cc1	5.8*	1.7*	16*	1	7.1*	16*	7.9*	2	6.6*	24*	1
COc1ccc(C2=Nc3ccccc3N(C(=O)Cc3cc(OC)cc(OC)c3)C2C(=O)NC(C)(C)C)cc1 (stereo not drawn)	-1	-1	-3	/	-1	/	/	/	/	/	/
O=C(Nc1ccc(-c2nc3cccnc3s2)cc1)c1ccco1	8.9*	2.0*	19*	1	6.4*	17*	8.4*	/	/	18*	1
O=C(Nc1cccc(-c2ccc(N3CCCCC3)nn2)c1)c1ccco1	7.3*	1.6*	16*	-2	5	2	3.0*	/	/	14*	1
Cc1ccc2oc(-c3cccc(N)c3)nc2c1	6.4*	2.5*	23*	0	14*	16*	8.2*	1	10*	23*	1
C/C(=N\Nc1nccnc1Cl)c1ccc(F)cc1	9.6*	1.5*	20*	2	4	6.5*	4.2*	/	/	11*	0
Cc1nc(NC(=O)c2ccc(F)cc2)nc2cc3c(cc12)OCO3	1	-2	2	3	-1	/	/	/	/	/	/
Fc1ccc(-c2csc(N3CCOCC3)n2)cc1	0	0	5	4	2	/	/	/	/	/	/
Cc1cc(C(=O)OCC(=O)NC(C)c2ccccc2)c(C)o1 (stereo not drawn)	-1	-1	-2	0	-2	/	/	/	/	/	/
COc1cc(C=Nn2c(-c3ccccc3F)n[nH]c2=S)ccc1OCc1ccccc1	-1	-1	3	/	-3	/	/	/	/	/	/
CC(=O)NC12CC3CC(C1)CC(C(=O)OCC(=O)c1cc(C)n(C)c1C)(C3)C2	9.8*	0	16*	1	6.7*	11*	7.1*	1	6.2*	14*	1
